Measured values from PubChem BioAssay AID1508601 (ICCB-Longwood Screening Facility, Harvard Medical School, 2020).
“And” between values parts separate entries of the source, which are not always exact repeats. Equal values may be shown once. Out of some 5,700 compounds screened, about 85 (1%) were called active. Cut-off read from the data, not from the text of the source: active = p53-positive nuclei above about 36% (passing the limit was not always enough); inactive = the rest. The entries come from a sample that favours actives as a whole.

Legend:
[1] = nuclear p53 accumulation, HPV+ cells – imaging, p53-positive nuclei imaging, 24 h, 48 h (AID 1508601); conditions: 24/48 h
[2] = biological target: Cellular tumor antigen p53 (Homo sapiens) (UniProt P04637); test: as above; conditions: 24/48 h, stronger effect = higher value
[3] = measured here: cell number at 24 h, Library stock concentration: 80 uM
[4] = measured here: cell number at 24 h, Library stock concentration: 400 uM
[5] = measured here: cell number at 24 h, Library stock concentration: 2 mM
[6] = measured here: cell number at 24 h, Library stock concentration: 10 mM
[7] = measured here: cell number at 48 h, Library stock concentration: 80 uM
[8] = measured here: cell number at 48 h, Library stock concentration: 400 uM
[9] = measured here: cell number at 48 h, Library stock concentration: 2 mM
[10] = measured here: cell number at 48 h, Library stock concentration: 10 mM
[11] = Library stock concentration: 80 uM
[12] = Library stock concentration: 400 uM
[13] = Library stock concentration: 2 mM
[14] = Library stock concentration: 10 mM
[15] = measured here: p53 positive nuclei at 24 h, Library stock concentration: 80 uM
[16] = measured here: p53 positive nuclei at 24 h, Library stock concentration: 400 uM
[17] = measured here: p53 positive nuclei at 24 h, Library stock concentration: 2 mM
[18] = measured here: p53 positive nuclei at 24 h, Library stock concentration: 10 mM
[19] = measured here: cell number at 24 h, Library stock concentration: 3.33 mM
[20] = measured here: cell number at 48 h, Library stock concentration: 3.33 mM
[21] = Library stock concentration: 3.33 mM
[22] = measured here: p53 positive nuclei at 24 h, Library stock concentration: 3.33 mM

Cellular tumor antigen p53 (Homo sapiens), sequence (P04637 whole entry, looked up): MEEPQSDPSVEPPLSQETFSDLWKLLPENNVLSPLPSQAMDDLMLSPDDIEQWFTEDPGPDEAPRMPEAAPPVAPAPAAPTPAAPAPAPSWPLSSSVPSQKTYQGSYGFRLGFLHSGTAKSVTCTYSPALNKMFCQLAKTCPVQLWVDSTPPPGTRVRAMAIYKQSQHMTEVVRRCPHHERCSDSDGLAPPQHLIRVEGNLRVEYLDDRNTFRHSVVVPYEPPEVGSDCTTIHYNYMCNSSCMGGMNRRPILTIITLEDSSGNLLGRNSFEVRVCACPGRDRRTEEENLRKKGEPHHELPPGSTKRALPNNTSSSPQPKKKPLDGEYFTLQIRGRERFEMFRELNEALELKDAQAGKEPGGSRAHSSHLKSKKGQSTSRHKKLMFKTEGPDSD

CC(NC(=O)c1cc(Cl)ccc1Oc1ccc(F)cc1)c1ccc(C(=O)O)cc1 (stereo unspecified)
nuclei count, normalised [1, 3]: 115%
nuclei count, normalised [1, 4]: 119%
nuclei count, normalised [1, 5]: 117%
nuclei count, normalised [1, 6]: 107%
nuclei count, normalised [1, 7]: 117%
nuclei count, normalised [1, 8]: 115%
nuclei count, normalised [1, 9]: 114%
nuclei count, normalised [1, 10]: 108%
p53-positive nuclei, normalised [2, 11]: 0.0152% (inactive)
p53-positive nuclei, normalised [2, 12]: -0.136% (inactive)
p53-positive nuclei, normalised [2, 13]: -0.0948% (inactive)
p53-positive nuclei, normalised [2, 14]: -0.00827% (inactive)
p53-positive nuclei, normalised [2, 15]: -0.00172%
p53-positive nuclei, normalised [2, 16]: -0.0227%
p53-positive nuclei, normalised [2, 17]: -0.0802%
p53-positive nuclei, normalised [2, 18]: -0.136%

O=C1OC[C@@H](Cc2cccc(O)c2)[C@@H]1Cc1cccc(O)c1
nuclei count, normalised ([1]; measured here: cell number at 24 h, concentration not given here): 111%
nuclei count, normalised ([1]; measured here: cell number at 48 h, concentration not given here): 114%
p53-positive nuclei, normalised ([2]; concentration not given here): -0.147% (inactive)
p53-positive nuclei, normalised ([2]; measured here: p53 positive nuclei at 24 h, concentration not given here): -0.118%

COC1C[C@H]2CCC(C)[C@@](O)(O2)C(=O)C(=O)N2CCCC[C@H]2C(=O)OC(C(C)CC2CCC(OP(C)(C)=O)C(OC)C2)CC(=O)C(C)C=C(C)C(O)C(OC)C(=O)C(C)CC(C)C=CC=CC=C1C (stereo partly specified)
nuclei count, normalised [1, 19]: 108%
nuclei count, normalised [1, 20]: 105%
p53-positive nuclei, normalised [2, 21]: -0.656% (inactive)
p53-positive nuclei, normalised [2, 22]: -0.202%

Cc1c(CN2CCN(C(=O)C(C)O)CC2)sc2c(N3CCOCC3)nc(-c3cnc(N)nc3)nc12 (stereo unspecified)
nuclei count, normalised [1, 3]: 107%
nuclei count, normalised [1, 4]: 110%
nuclei count, normalised [1, 5]: 89.3%
nuclei count, normalised [1, 19]: 82.6%
nuclei count, normalised [1, 6]: 84.4%
nuclei count, normalised [1, 7]: 113%
nuclei count, normalised [1, 8]: 112%
nuclei count, normalised [1, 9]: 89%
nuclei count, normalised [1, 20]: 84%
nuclei count, normalised [1, 10]: 88.2%
p53-positive nuclei, normalised [2, 11]: 0.00265% (inactive)
p53-positive nuclei, normalised [2, 12]: -0.106% (inactive)
p53-positive nuclei, normalised [2, 13]: -0.151% (inactive)
p53-positive nuclei, normalised [2, 21]: -0.349% (inactive)
p53-positive nuclei, normalised [2, 14]: -0.157% (inactive)
p53-positive nuclei, normalised [2, 15]: 0.036%
p53-positive nuclei, normalised [2, 16]: -0.106%
p53-positive nuclei, normalised [2, 17]: -0.151%
p53-positive nuclei, normalised [2, 22]: -0.356%
p53-positive nuclei, normalised [2, 18]: -0.0302%

CS(=O)(=O)N1CCN(Cc2cc3nc(-c4cccc5[nH]ncc45)nc(N4CCOCC4)c3s2)CC1
nuclei count, normalised ([1]; measured here: cell number at 24 h, Library stock concentration: 46 uM): 89.1%
nuclei count, normalised [1, 3]: 105%
nuclei count, normalised ([1]; measured here: cell number at 24 h, Library stock concentration: 278 uM): 97%
nuclei count, normalised [1, 4]: 93.5%
nuclei count, normalised ([1]; measured here: cell number at 24 h, Library stock concentration: 1.67 mM): 84.9%
nuclei count, normalised [1, 5]: 94%
nuclei count, normalised [1, 19]: 97.5%
nuclei count, normalised [1, 6]: 66.1% and 64.1%
nuclei count, normalised ([1]; measured here: cell number at 48 h, Library stock concentration: 46 uM): 97%
nuclei count, normalised [1, 7]: 109%
nuclei count, normalised ([1]; measured here: cell number at 48 h, Library stock concentration: 278 uM): 100%
nuclei count, normalised [1, 8]: 93.5%
nuclei count, normalised ([1]; measured here: cell number at 48 h, Library stock concentration: 1.67 mM): 87.3%
nuclei count, normalised [1, 9]: 89.3%
nuclei count, normalised [1, 20]: 101%
nuclei count, normalised [1, 10]: 56.3% and 65.9%
p53-positive nuclei, normalised ([2]; Library stock concentration: 46 uM): -0.00738% (inactive)
p53-positive nuclei, normalised [2, 11]: -0.168% (inactive)
p53-positive nuclei, normalised ([2]; Library stock concentration: 278 uM): -0.0603% (inactive)
p53-positive nuclei, normalised [2, 12]: -0.297% (inactive)
p53-positive nuclei, normalised ([2]; Library stock concentration: 1.67 mM): -0.0683% (inactive)
p53-positive nuclei, normalised [2, 13]: -0.297% (inactive)
p53-positive nuclei, normalised [2, 21]: -0.619% (inactive)
p53-positive nuclei, normalised [2, 14]: -0.184% (inactive) and -0.277% (inactive)
p53-positive nuclei, normalised ([2]; measured here: p53 positive nuclei at 24 h, Library stock concentration: 46 uM): -0.0723%
p53-positive nuclei, normalised [2, 15]: 0.26%
p53-positive nuclei, normalised ([2]; measured here: p53 positive nuclei at 24 h, Library stock concentration: 278 uM): -0.0265%
p53-positive nuclei, normalised [2, 16]: -0.0433%
p53-positive nuclei, normalised ([2]; measured here: p53 positive nuclei at 24 h, Library stock concentration: 1.67 mM): -0.14%
p53-positive nuclei, normalised [2, 17]: -0.0447%
p53-positive nuclei, normalised [2, 22]: -0.329%
p53-positive nuclei, normalised [2, 18]: -0.00819% and -0.118%

COc1ccc(-c2nc(N3CCOCC3)c3sc(CN(C)c4ncc(C(=O)NO)cn4)cc3n2)cn1
nuclei count, normalised [1, 3]: 47.5%
nuclei count, normalised [1, 4]: 43.3%
nuclei count, normalised [1, 5]: 39.6%
nuclei count, normalised [1, 19]: 33.2%
nuclei count, normalised [1, 6]: 31.5%
nuclei count, normalised [1, 7]: 22.9%
nuclei count, normalised [1, 8]: 21.1%
nuclei count, normalised [1, 9]: 24.2%
nuclei count, normalised [1, 20]: 21.9%
nuclei count, normalised [1, 10]: 19%
p53-positive nuclei, normalised [2, 11]: 96.8% (active)
p53-positive nuclei, normalised [2, 12]: 94.6% (active)
p53-positive nuclei, normalised [2, 13]: 98.6% (active)
p53-positive nuclei, normalised [2, 21]: 65.1% (active)
p53-positive nuclei, normalised [2, 14]: 81.6% (active)
p53-positive nuclei, normalised [2, 15]: 77.1%
p53-positive nuclei, normalised [2, 16]: 75.3%
p53-positive nuclei, normalised [2, 17]: 81.2%
p53-positive nuclei, normalised [2, 22]: 43.2%
p53-positive nuclei, normalised [2, 18]: 59%
